This is a sample that favours compounds with a hit; in the whole collection about 4.8% have one here.
NF-kB neuron act: raises NF-kB expression in human neuronal cells. NF-kB reporter expression; hits give high values. actives 1.6% (n = 190,000). fold change at 12.5 µM; in the data active means fold change above about 3.3
APP 5'UTR act: APP 5'UTR luciferase reporter activation; SH-SY5Y APP 5'UTR luciferase reporter, luminescence; zero percent = DMSO vehicle wells; AID 1276; actives 1% (n = 190,000); activation, % at 2 µM;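 active means activation above a set limit, based on mean plus 3 SD of controls, cut at about 140% in these data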
Hsp70 activator: switches on Hsp70 transcription | activation, % at 10 µM | HeLa Hsp70 promoter luciferase reporter, luminescence; scaled: vehicle 0, proteasome-inhibitor control 100% | AID 1203 | actives 0.04% (n = 200,000);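 active means activation above the mean across all tested compounds plus 3 SD, cutoff set per campaign, cut at about 5.5% in these data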;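 further: 100% = MG132 at 30 µM as the positive control and 0% = DMSO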
STAT1 act: activators of IFN-gamma induced STAT1 signaling | NIH 3T3 STAT1-luciferase reporter, luminescence; 100% = IFN-gamma alone, no compound | AID 932 | activation (% of control), % at 5.5 µM | actives 2.6% (n = 200,000);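 active means activation above the screen-wide mean activation plus 3 SD, cut at about 130% in these data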;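 further: raw ratio to IFN-gamma control signal so 100% means no change and 0% no light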
Wee1 stabilizer: blocks degradation of human Wee1 kinase. actives 1.2% (n = 220,000). HeLa Luc-Wee1K328M stability, luciferase luminescence; 100% = proteasome inhibitor MG132 effect. reporter increase, % at 5 µM. AID 1321;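 active means activation above the mean of all tested compounds plus 3 SD, set per screening run, cut at about 8.8% in these data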;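 further: cells exposed to compound for 20 h before luminescence read; 0% = DMSO alone and 100% = MG132 at 30 µM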
Target sequence (P30291 whole entry K328M): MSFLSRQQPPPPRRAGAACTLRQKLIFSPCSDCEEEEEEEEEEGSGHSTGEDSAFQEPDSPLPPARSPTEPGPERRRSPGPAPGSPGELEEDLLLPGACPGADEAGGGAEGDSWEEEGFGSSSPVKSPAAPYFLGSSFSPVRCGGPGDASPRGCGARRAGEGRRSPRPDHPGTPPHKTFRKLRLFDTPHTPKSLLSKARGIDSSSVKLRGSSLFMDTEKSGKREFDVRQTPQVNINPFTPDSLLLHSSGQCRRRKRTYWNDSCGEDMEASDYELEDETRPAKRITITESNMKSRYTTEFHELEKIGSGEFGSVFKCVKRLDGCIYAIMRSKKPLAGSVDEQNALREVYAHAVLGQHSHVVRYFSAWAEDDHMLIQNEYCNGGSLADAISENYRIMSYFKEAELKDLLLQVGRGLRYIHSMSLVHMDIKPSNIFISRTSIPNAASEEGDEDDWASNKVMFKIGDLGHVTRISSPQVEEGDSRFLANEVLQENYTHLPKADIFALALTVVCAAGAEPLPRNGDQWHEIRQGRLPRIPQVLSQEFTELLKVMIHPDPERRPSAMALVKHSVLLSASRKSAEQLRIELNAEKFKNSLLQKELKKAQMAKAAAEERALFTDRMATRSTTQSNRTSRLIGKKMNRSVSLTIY
APP 5UTR inh: APP translation inhibition; inhibition, % at 2 µM; AID 1285; SH-SY5Y APP 5'UTR-luciferase reporter, luminescence; actives 0.82% (n = 190,000);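 active means inhibition above a set limit, derived from the sample mean plus 3 SD, cut at about 45% in these data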
STAT1 activ conf: STAT1 activation, confirmation assay. shares compounds with STAT1 act. NIH 3T3 STAT1-luciferase reporter, IFN-gamma potentiation, luminescence; 100% = IFN-gamma EC80 alone, no compound. activation (% of control), % at 5.7 µM. actives 97% (n = 1,200);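 active means activation above a set limit carried over from the earlier primary STAT1 screen, cut at about 140% in these data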;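 further: simple ratio to median IFN-gamma plus DMSO wells so 0% means no light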
NFkB act: activates NF-kappaB, counter-screen to STAT1 activators | activation (% of control), % at 5.7 µM | shares compounds with STAT1 act | HEK293T NF-kB luciferase reporter, TNF-alpha stimulated, luminescence; 100% = TNF-alpha with vehicle only | actives 43% (n = 1,200) | AID 1306;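 active means activation above the mean of solvent-only control wells plus 3 SD, set per campaign, cut at about 130% in these data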;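 further: TNF-alpha given at a submaximal dose yielding about 80% of full reporter signal; values are well signal over median control so 100% means no change and 0% no light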
STAT3 act STAT1c: counter-screen for STAT1 activators: human STAT3 activation; shares compounds with STAT1 act; U3A cells STAT3-luciferase reporter, IL-6, luminescence; cells lack STAT1; 100 = IL-6 alone, no compound effect; activation (% of control), % at 5.7 µM; actives 46% (n = 1,200); AID 1316;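 active means activation above the solvent-only control well mean plus 3 SD, set per plate batch, cut at about 110% in these data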;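 further: 0% = no luminescence and 100% = median IL-6 plus DMSO wells; higher means more STAT3 reporter activation so hits are non-selective activators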
Hsp70 act DR: activates Hsp70 transcription in dose response | shares compounds with Hsp70 activator | calls only at 99 µM | AID 1252 | HeLa hsp70.1pr-luc reporter, luciferase luminescence | actives 10% (n = 70);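 active means over 50% activation at some tested dose; inactive means under 50% activation at every tested dose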
Wee1 stab conf: confirmation of human Wee1 degradation inhibitors. shares compounds with Wee1 stabilizer. activation, % at 5 µM. HeLa Luc-Wee1K328M degradation, luminescence; vehicle 0%, proteasome-blocked wells 100%. AID 1410. actives 4% (n = 1,100); in the data active means activation above about 8.9%
* hit, by the source's call; i = inactive; x = not tested or not shown; + = active, no number.

SMILES	NF-kB neuron act	APP 5'UTR act	Hsp70 activator	STAT1 act	Wee1 stabilizer	APP 5UTR inh	STAT1 activ conf	NFkB act	STAT3 act STAT1c	others
CC(=O)Nc1sc2c(c1-c1nc3ccccc3s1)CCN(C(C)C)C2	2.7	-70	7.5*	285*	-2	70*	202*	191*	202*	Hsp70 act DR=i
CCN1C/C(=C/c2ccc(OC)c(O)c2)C(=O)/C(=C/c2ccc(OC)c(O)c2)C1	0.24	-88	644*	335*	0	88*	109	138*	97	Hsp70 act DR=+
COc1cc(/C=C2\C(=O)N(C)C(=S)N2C)ccc1O	1.3	3	0	96	3	-3	x	x	x
O=C(Nc1ccc(-c2cn3c(n2)SCC3)cc1)c1ccc2ccccc2n1	0.89	48	0	119	4	-48	x	x	x
Cc1cccc(C)c1N=C1SC(CC(=O)Nc2c(C)cccc2C)C(=O)N1CCc1ccccn1 (centres undefined)	1.2	-6	0	101	1	6	x	x	x
CCN(C(=O)CN1CCN(C)CC1)c1cccc2ccccc12	1.1	0	0	93	-2	0	x	x	x
COc1ccc(N(C)C(=O)Cc2c(C(=O)O)[nH]c3ccccc23)c(OC)c1	1.1	-11	0	99	-3	11	x	x	x
Cc1cccnc1NC(=O)c1cc2ccccc2oc1=O	4.2*	176*	0	156*	-3	-176	191*	117	117*
O=C(CC(=O)c1ccccc1)Nc1ccc2c(c1)OCCO2	3.9*	129	0	159*	3	-129	192*	131	117*
CCC(C)NC(=O)C1CCN(C(=O)c2ccccc2)CC1 (centres undefined)	1	2	0	89	1	-2	x	x	x
CCN(CC)C(=O)c1cc(-c2ccc(Br)cc2)on1	3.3*	74	0	147*	1	-74	x	x	x
Cc1ccn2c(c1)nc(=S)n2C(=O)c1ccccc1	1.1	189*	0	283*	14*	-189	518*	185*	138*	Wee1 stab conf=2
Cc1cc(C)c2c(CC(=O)O)coc2c1	1	0	0	104	0	0	x	x	x
CCN(CC)S(=O)(=O)c1cccc(NC(=O)CNC2CCCCCC2)c1	x	x	x	x	2	x	x	x	x
CC(=O)Nc1sc2c(c1C(N)=O)CCCC2	1.2	-7	0	105	-2	7	x	x	x
O=C(CSCC(=O)Nc1nc(-c2ccc3c(c2)OCO3)cs1)Nc1nccs1	1.2	29	0	99	3	-29	x	x	x
Cc1ccc(NC(=O)c2noc3c2CCCCC3)cc1C	4.9*	237*	0	198*	13*	-237	271*	122	96	Wee1 stab conf=1
COc1ccc(NC(=O)/C(Cl)=C(/Cl)S(=O)Cc2ccccc2Cl)cn1 (centres undefined)	0.31	-94	37*	346*	7	94*	292*	65	133*	Hsp70 act DR=i
COc1cccc(C(=O)CN(C(=O)c2ccc(Cl)c(Cl)c2)N2C(=O)c3ccccc3C2=O)c1	1	49	0	102	-1	-49	x	x	x
Cc1ccc(/C(N)=N/OC(=O)c2ccc(F)cc2)cc1	7.9*	46	0	153*	2	-46	173*	135*	106
O=c1c(Br)c(Br)cnn1-c1ccccc1	0.23	-95	7.4*	177*	8	96*	118	120	91	Hsp70 act DR=i
Oc1[nH]c2ccccc2c1C=Nc1ccc2c(c1)OCCO2	4.4*	183*	0	187*	0	-183	346*	137*	106
COc1ccccc1C1C2=C(N=C3SCC(=O)N31)c1ccccc1CC2 (centres undefined)	1.1	0	0	102	0	0	x	x	x
COc1cc(C(=O)Nc2ccc3c(c2)OCCO3)ccc1OC(C)C	2	46	0	122	2	-46	x	x	x
O=C(NCc1ccc(Cl)cc1)c1cc2ccccn2n1	1.2	4	0	110	-1	-4	x	x	x
SMILES	NF-kB neuron act	APP 5'UTR act	Hsp70 activator	STAT1 act	Wee1 stabilizer	APP 5UTR inh	STAT1 activ conf	NFkB act	STAT3 act STAT1c	others
COc1ccccc1/C=C/C(=O)Nc1ccc2c(c1)CCC2	7.8*	176*	0	161*	11*	-176	197*	147*	112*	Wee1 stab conf=6
CCOc1ccc(OCc2ccc(C(=O)N3CCCC(C)C3)cc2)cc1 (centres undefined)	1.3	44	0	98	2	-44	x	x	x
CN1CCN(c2ccc(NC(=O)CSc3ccccc3)cc2F)CC1	1.1	175*	0	158*	9.8*	-175	183*	126	128*
O=C(/C=C/c1ccccc1)Nc1ccc(Cl)cn1	3.2	80	2	156*	11*	-80	208*	121	95	Wee1 stab conf=9.0*
CCCCNc1nc(N)nc(-c2cc(Cl)ccc2O)n1	1.6	155*	0	178*	14*	-155	230*	145*	154*	Wee1 stab conf=2
Cc1cc(C(=O)NCc2cccnc2)no1	1.1	-12	0	103	0	12	x	x	x
CCOC(=O)C1=C(C)Nc2ccccc2N=C1NC(=O)CCCN1C(=O)c2ccccc2C1=O	1.5	5	0	97	5	-5	x	x	x
C/C(=N\NC(=O)c1ccc(O)cc1)c1ccc2c(c1)Nc1ccccc1S2	0.69	14	0	116	-1	-14	x	x	x
O=C(CO/N=C1\CCCc2nonc21)Nc1ccc(Br)cc1	1.3	7	0	103	12*	-7	x	x	x	Wee1 stab conf=7
NC(=O)C1CCN(C(=O)CCSc2ccc(Cl)cc2)CC1	1.4	-3	0	114	-3	2	x	x	x
CS(=O)(=O)N1CCN(c2ccc(NC(=O)c3ccc([N+](=O)[O-])o3)cc2)CC1	2.2	-66	8.1*	160*	2	66*	98	112	89	Hsp70 act DR=i
O=C(Nc1ccc(N2CCCC2)c(Cl)c1)c1ccc([N+](=O)[O-])o1	4.3*	-78	20*	159*	6	78*	98	133*	103	Hsp70 act DR=i

Screening data as filed in PubChem.
